# The source made the active and inactive calls.
# Assays:
# [1] = small molecules captured by biotinylated probe aFSTL3 – biochemical, small-molecule microarray, fluorescence 635/667, stem cell growth factor project, primary screen (AID 1064); conditions: higher = more signal;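 further: measures binding of the biotinylated anti-FSTL3 antibody to printed compounds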
# [2] = binders from COS7 lysate, DM2A8 probe, primary screen, torsin A project, cell lysate, small-molecule microarray, fluorescence 635/667 (AID 1065); conditions: higher = more signal, COS7 lysate expressing mutant human TOR1A
# [3] = small molecules captured by biotinylated probe aFGF2 – biochemical, small-molecule microarray, fluorescence 635/667, stem cell growth factor project, primary screen (AID 1067); conditions: higher = more signal;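 further: measures binding of biotinylated aFGF2 protein to printed compounds on slides; z-score merges feature fluorescence and signal-to-noise across triplicate slides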
# [4] = small molecules captured by biotinylated probe aFGF10 – biochemical, small-molecule microarray, fluorescence 635/667, stem cell growth factor project, primary screen (AID 1071); conditions: higher = more signal;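 further: score merges 667 nm spot intensity and signal to noise from triplicate slides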
# [5] = target: Neurogenic locus notch homolog protein 2 (Homo sapiens) (UniProt Q04721); experiment: small molecules binding Notch2 protein – biochemical, small-molecule microarray, 635 nm fluorescence, stem cell growth factors, primary screen (AID 1073); conditions: higher = more signal
# Sequence of Neurogenic locus notch homolog protein 2 (Homo sapiens) (Q04721 whole entry, looked up, canonical isoform): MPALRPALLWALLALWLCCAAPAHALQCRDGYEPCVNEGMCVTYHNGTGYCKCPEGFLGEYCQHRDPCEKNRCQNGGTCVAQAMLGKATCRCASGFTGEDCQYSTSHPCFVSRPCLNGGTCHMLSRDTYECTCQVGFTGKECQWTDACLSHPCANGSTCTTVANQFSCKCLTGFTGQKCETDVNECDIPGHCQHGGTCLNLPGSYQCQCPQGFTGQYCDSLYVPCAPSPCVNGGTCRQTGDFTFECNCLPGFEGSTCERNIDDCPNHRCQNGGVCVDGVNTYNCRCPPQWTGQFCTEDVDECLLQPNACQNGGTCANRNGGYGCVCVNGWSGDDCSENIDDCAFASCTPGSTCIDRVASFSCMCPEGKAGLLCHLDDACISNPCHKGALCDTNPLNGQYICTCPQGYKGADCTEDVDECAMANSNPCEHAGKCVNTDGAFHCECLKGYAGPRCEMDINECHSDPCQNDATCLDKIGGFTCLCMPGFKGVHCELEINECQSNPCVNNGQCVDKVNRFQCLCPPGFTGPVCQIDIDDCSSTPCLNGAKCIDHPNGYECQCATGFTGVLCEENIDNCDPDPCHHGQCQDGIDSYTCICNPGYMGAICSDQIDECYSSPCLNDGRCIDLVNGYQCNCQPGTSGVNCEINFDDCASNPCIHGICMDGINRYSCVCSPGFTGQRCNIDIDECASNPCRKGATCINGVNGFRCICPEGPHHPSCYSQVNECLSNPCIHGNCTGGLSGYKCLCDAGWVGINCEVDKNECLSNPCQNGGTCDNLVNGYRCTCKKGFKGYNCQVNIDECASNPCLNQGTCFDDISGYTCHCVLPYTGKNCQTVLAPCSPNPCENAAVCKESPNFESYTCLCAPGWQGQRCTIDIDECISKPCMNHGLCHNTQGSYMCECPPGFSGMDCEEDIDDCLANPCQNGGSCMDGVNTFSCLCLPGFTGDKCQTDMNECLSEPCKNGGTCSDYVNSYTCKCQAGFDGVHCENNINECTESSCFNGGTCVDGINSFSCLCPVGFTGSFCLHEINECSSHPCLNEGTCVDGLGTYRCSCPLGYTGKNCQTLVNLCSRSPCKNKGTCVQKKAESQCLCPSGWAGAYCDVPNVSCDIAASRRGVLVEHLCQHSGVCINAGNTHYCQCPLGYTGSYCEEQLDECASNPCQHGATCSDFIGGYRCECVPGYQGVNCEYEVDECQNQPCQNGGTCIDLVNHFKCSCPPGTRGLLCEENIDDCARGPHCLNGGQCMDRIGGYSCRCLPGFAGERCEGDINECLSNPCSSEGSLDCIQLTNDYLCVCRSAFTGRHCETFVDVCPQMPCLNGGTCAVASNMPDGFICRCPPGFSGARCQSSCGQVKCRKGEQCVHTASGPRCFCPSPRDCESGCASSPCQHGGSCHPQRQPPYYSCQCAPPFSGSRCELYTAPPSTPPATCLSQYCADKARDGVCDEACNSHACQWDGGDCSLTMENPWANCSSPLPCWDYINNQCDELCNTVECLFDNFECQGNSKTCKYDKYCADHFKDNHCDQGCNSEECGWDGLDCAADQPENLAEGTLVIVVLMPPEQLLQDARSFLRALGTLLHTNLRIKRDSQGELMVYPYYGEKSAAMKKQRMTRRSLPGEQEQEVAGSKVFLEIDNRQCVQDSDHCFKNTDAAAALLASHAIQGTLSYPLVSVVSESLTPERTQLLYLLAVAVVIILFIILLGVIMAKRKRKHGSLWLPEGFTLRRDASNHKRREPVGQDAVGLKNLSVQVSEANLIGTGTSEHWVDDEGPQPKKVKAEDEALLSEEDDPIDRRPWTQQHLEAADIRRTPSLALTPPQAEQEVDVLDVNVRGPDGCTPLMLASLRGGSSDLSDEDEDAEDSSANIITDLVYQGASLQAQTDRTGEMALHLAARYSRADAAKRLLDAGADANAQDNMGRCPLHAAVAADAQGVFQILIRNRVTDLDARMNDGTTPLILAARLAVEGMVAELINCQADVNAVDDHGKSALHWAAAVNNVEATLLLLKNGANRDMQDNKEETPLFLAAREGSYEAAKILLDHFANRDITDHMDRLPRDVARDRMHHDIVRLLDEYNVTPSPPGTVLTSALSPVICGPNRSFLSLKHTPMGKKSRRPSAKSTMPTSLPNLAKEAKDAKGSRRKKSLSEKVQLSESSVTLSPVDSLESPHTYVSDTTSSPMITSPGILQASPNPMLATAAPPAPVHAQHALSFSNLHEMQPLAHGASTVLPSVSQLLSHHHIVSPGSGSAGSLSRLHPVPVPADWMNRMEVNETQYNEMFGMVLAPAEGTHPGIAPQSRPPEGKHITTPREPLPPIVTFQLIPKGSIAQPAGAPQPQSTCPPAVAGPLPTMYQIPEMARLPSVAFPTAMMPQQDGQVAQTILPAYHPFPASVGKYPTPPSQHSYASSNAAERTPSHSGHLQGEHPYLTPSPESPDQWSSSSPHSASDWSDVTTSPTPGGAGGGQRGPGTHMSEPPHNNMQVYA
# [6] = target: Pro-neuregulin-1, membrane-bound isoform (Homo sapiens) (UniProt Q02297); experiment: small molecules binding neuregulin-1 protein – biochemical, small-molecule microarray, fluorescence 635/667, psychiatric disease protein project, primary screen (AID 1075); conditions: NRG1 binding, 635 nm fluorescence, higher = more signal;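 further: score combines 667 nm spot fluorescence with signal to noise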
# [7] = test system: Neuregulin-1 EGF-like domain; experiment: small molecules binding NRG1 EGF domain – biochemical, small-molecule microarray, 635 nm fluorescence, primary screen (AID 1081); conditions: higher = more signal;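 further: binding of the protein to compounds printed on small-molecule microarray slides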
# [8] = FRG1 expression reporter modulators in myotubes – cell-based, C2C12 myotubes, firefly/Renilla luciferase, luminescence, FRG1 inhibition for FSHD, primary screen (AID 1084); conditions: FRG1 promoter luciferase, higher = more signal, called active from +8 up or from −8 down
# [9] = small molecules captured by biotinylated probe aFST – biochemical, small-molecule microarray, fluorescence 635/667, stem cell growth factor project, primary screen (AID 1086); conditions: higher = more signal;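 further: score merges 667 nm fluorescence with signal-to-noise of each printed compound spot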
# [10] = binders of probe aHhip on microarray, primary screen, stem cell growth factor project, biochemical, small-molecule microarray, fluorescence 635/667 (AID 1087); conditions: higher = more signal;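 further: score merges spot fluorescence at 667nm with spot signal to noise ratio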
# [11] = test system: PRMT1 (protein arginine N-methyltransferase 1); experiment: small molecules binding arginine methyltransferase PRMT1 – biochemical, small-molecule microarray, 635 nm fluorescence, primary screen (AID 1088); conditions: higher = more signal;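 further: binding of Prmt1 protein to compounds spotted on small-molecule microarray slides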
# [12] = growth effects on S. cerevisiae YJM789 – YJM789 clinical isolate, OD600, 24 h, basal, primary screen (AID 1089); conditions: higher = more signal, called active from +8 up or from −8 down;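 further: growth of clinical yeast isolate S. cerevisiae YJM 789 seeded 1000 cells per well; test concentration not given here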
# [13] = S. pombe growth modifiers, basal conditions – strain 972, OD600, 24 h, no modulator, primary screen (AID 1090);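 further: basal condition with compound alone and no growth modifier present; test concentration not given here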; conditions: S. pombe 972 growth, higher = more signal, called active from +8 up or from −8 down
# [14] = budding yeast growth modifiers under rapamycin – strain BY4716, OD600, 96 h, primary screen (AID 1091); further: test concentration not given here; conditions: S. cerevisiae BY4716 + rapamycin, higher = more signal, called active from +8 up or from −8 down
# [15] = target: Torsin-1A-interacting protein 2 (Homo sapiens) (UniProt Q8NFQ8); experiment: small molecules binding lysate-expressed LULL1 – cell lysate, human LULL1 lysate, 635/667 nm fluorescence, primary screen (AID 1092); conditions: small-molecule microarray, hLULL1 lysate binding, 635 nm fluorescence; higher = more signal;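 further: probe is lysate of COS7 cells overexpressing human LULL1; score merges per-feature 667 nm fluorescence with signal-to-noise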
# [16] = optical density change of DRC41 E. coli – strain DRC41, OD650, 24 h, E. coli filamentation project, primary screen (AID 1093);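 further: MC1000 strain lacking acrAB efflux and sulA so SOS filamentation is blocked; test concentration not given here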; conditions: E. coli DRC41 growth, higher = more signal, called active from +8 up or from −8 down
# [17] = probe aLefty2 binding to arrayed compounds – biochemical, biotinylated probe, 635/667 nm fluorescence, primary screen (AID 1094); conditions: small-molecule microarray, higher = more signal;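 further: score merges spot fluorescence near 667 nm with spot signal-to-noise ratio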
# [18] = test system: Noggin (protein binding on small-molecule microarray); experiment: small molecules binding Noggin protein – biochemical, 635/667 nm fluorescence, primary screen (AID 1095); conditions: 635 nm fluorescence, higher = more signal;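 further: score merges 667 nm feature fluorescence with signal to noise over triplicate slides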
# [19] = target: Neurogenic locus notch homolog protein 3 (Homo sapiens) (UniProt Q9UM47); experiment: small molecules binding NOTCH3 protein – biochemical, 635/667 nm fluorescence, primary screen (AID 1096); conditions: small-molecule microarray, 635 nm fluorescence, higher = more signal
# Sequence of Neurogenic locus notch homolog protein 3 (Homo sapiens) (Q9UM47 whole entry, looked up): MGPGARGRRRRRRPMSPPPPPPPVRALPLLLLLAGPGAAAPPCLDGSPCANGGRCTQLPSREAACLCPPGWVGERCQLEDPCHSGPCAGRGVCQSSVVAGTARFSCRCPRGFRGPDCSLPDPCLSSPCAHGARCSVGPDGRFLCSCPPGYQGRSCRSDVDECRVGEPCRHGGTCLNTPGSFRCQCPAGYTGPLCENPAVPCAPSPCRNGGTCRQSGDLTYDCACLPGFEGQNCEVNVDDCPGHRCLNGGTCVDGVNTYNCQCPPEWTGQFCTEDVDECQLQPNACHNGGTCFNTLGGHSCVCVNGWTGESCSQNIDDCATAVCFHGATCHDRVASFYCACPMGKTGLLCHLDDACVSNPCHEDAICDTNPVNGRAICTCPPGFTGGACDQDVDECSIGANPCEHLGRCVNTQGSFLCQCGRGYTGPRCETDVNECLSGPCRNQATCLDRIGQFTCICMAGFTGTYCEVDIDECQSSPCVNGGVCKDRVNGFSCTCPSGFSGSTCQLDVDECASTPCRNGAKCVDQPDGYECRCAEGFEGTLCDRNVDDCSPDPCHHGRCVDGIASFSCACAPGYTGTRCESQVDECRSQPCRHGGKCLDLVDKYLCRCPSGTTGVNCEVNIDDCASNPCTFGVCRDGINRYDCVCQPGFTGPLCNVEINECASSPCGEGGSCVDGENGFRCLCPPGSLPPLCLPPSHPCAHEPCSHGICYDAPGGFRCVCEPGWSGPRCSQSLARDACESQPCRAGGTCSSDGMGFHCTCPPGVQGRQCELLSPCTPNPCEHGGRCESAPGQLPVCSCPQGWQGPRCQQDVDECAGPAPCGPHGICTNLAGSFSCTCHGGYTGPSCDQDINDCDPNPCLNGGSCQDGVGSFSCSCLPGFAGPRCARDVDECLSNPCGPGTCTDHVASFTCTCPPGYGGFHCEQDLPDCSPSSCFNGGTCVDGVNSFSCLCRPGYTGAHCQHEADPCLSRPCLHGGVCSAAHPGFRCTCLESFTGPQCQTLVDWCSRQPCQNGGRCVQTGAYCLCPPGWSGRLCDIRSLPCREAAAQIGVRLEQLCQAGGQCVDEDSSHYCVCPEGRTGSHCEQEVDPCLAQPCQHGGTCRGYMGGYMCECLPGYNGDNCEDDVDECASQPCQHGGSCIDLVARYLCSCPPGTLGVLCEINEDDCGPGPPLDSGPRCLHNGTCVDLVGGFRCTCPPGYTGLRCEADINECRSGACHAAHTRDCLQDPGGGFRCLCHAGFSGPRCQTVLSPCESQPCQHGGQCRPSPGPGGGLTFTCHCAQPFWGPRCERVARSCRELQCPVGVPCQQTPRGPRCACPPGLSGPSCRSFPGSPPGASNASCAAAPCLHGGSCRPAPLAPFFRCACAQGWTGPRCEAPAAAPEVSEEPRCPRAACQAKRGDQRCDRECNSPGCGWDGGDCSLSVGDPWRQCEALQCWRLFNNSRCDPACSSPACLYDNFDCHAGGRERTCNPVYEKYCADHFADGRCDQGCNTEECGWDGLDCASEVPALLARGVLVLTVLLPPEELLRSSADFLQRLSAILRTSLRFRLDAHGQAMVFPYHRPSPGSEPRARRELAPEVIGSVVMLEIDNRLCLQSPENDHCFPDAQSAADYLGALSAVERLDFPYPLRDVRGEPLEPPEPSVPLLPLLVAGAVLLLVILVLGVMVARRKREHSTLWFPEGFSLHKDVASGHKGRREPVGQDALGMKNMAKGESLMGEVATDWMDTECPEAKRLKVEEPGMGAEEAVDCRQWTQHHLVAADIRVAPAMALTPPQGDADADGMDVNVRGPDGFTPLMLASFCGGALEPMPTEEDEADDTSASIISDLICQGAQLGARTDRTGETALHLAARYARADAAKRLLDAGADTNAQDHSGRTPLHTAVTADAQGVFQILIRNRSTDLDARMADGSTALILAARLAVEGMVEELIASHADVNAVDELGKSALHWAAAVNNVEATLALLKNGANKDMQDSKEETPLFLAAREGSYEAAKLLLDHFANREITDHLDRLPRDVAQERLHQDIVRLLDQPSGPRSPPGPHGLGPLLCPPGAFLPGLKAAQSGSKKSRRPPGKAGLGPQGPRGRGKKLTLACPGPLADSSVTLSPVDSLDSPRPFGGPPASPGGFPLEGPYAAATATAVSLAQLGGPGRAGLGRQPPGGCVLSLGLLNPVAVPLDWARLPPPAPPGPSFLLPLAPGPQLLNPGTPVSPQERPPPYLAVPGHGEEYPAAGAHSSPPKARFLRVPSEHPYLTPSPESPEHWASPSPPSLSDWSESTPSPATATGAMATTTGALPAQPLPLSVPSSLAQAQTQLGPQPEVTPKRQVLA
# [20] = probe aEGFR binding to arrayed compounds – biochemical, biotinylated probe, 635/667 nm fluorescence, primary screen (AID 1097); conditions: small-molecule microarray, higher = more signal;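 further: probe is a biotinylated anti-EGFR antibody binding compounds printed on slides; score combines fluorescence near 667 nm and signal to noise of each spot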
Structure (SMILES),composite z-score [1],composite z-score [2],composite z-score [3],composite z-score [4],composite z-score [5],composite z-score [6],composite z-score [7],z-score [8],composite z-score [9],composite z-score [10],composite z-score [11],z-score [12],z-score [13],z-score [14],composite z-score [15],z-score [16],composite z-score [17],composite z-score [18],composite z-score [19],composite z-score [20]
COCCCNC(=O)[C@@H]1c2ccccc2C(=O)N(Cc2ccc(OC(F)(F)F)cc2)[C@H]1c1ccc(CO)cc1,-0.388,0.0383,0.015,0.235,0.329,0.244,0.617,-0.228 (inactive),0.541,1.03,1.34,-0.975 (inactive),-0.153 (inactive),-0.97 (inactive),2.36,-0.518 (inactive),-0.0687,0.489,0.554,-0.0949
C=CCNC(=O)[C@@H]1[C@H]2C(=O)O[C@H](c3ccccc3)[C@H](c3ccccc3)N2[C@H](c2ccc(OCCO)cc2)[C@@]12C(=O)Nc1ccc(C#CC3(O)CCCCCC3)cc12,0.0068,0.927,-0.0765,0.592,1.21,1.29,1.29,0.803 (inactive),0.551,-0.0994,1.45,1.84 (inactive),0.267 (inactive),4.71 (inactive),2.55,1.2 (inactive),0.0208,1.03,1.07,0.0519
CN1C(=O)C2C(C1=O)C1C=C(CCCO)C2C(C2CC2)N1Cc1cccc(OC(F)(F)F)c1 (stereo not given),-0.143,-0.122,-0.13,-0.203,-0.254,2,1.3,-0.688 (inactive),0.0794,-0.242,1.34,-1.07 (inactive),-1.58 (inactive),-1.15 (inactive),3.17,0.179 (inactive),-0.224,-0.0767,0.203,-0.144
COc1ccc(C(O)C2C=CC3C(=O)N(c4ccccc4)C(=O)C3N2Nc2ccc(C#N)cc2)cc1OCc1ccccc1 (stereo not given),1.98,1.55,0.19,0.472,1.34,2.02,0.823,0.686 (inactive),1.09,0.0053,1.3,-0.598 (inactive),1.66 (inactive),1.38 (inactive),2.6,-1.16 (inactive),0.455,-0.634,1.11,0.0808
O=C1O[C@H](c2ccccc2)[C@H](c2ccccc2)N2[C@H]1[C@@H](C(=O)N1CCN(c3ncccn3)CC1)[C@]1(C(=O)Nc3ccc(C#CCCO)cc31)[C@H]2c1ccc(O)cc1,-0.153,-0.162,0.0033,0.597,1.01,1.71,0.979,1.34 (inactive),0.0354,0.0373,0.738,0.515 (inactive),-0.443 (inactive),1.18 (inactive),2.92,-0.778 (inactive),-0.0784,0.283,0.504,-0.004
CC(C)C(CO)N1C(=O)[C@@H]2C3C(=O)OCCC/C=C\[C@H]3OC23C=CCN(Cc2ccccc2)C(=O)[C@@H]13 (stereo not given in full),0.598,-0.217,-0.0744,0.648,-0.376,1.43,1.58,0.597 (inactive),-0.406,-0.134,-0.928,-0.43 (inactive),-0.912 (inactive),-0.542 (inactive),1.18,1.3 (inactive),-0.0598,-0.989,-0.0928,-0.148
C=C1C(=O)C=C2CN(C(=O)c3ccccc3)[C@@](Cc3ccc(OC)cc3)(C(=O)OC)[C@@H]12,0.53,0.442,0.369,1.01,1.72,2.09,1.29,2.08 (inactive),0.924,0.212,1.54,0.573 (inactive),1.85 (inactive),10.3 (active),3.85,-0.656 (inactive),0.68,0.232,1.01,0.146
NCCCCCCNC(=O)[C@@H]1C[C@@H]2C(=O)N3CCC[C@H]3C(=O)N2[C@@H]1c1cccc(OCCO)c1,1.14,0.957,-0.0347,0.361,0.0828,1.58,1.36,1.52 (inactive),0.492,0.249,1.06,-1.18 (inactive),-0.822 (inactive),-0.651 (inactive),1.74,0.974 (inactive),0.0686,1.1,0.73,0.0713
CN(C)CCCC[C@@H]1NC(=O)[C@@H]2C[C@H](C(=O)NCCCCCN)[C@H](c3cccc(OCCO)c3)N2C1=O,-0.439,1.75,-0.121,0.549,0.549,1.09,1.35,-1.02 (inactive),0.153,0.0722,1.32,-5.45 (inactive),-3.9 (inactive),-0.962 (inactive),1.96,2.65 (inactive),-0.0592,1.17,1.04,-0.0943
CC(C)=C1C(=O)C(c2ccccc2)=C2CN3C(=O)N(CCc4ccccc4)C(=O)[C@]3(C)[C@H]21,0.532,-0.0272,0.15,0.265,1.26,1.81,1.07,0.863 (inactive),0.64,-0.0346,-0.638,-0.37 (inactive),-0.262 (inactive),1.48 (inactive),1.19,-1.27 (inactive),0.211,-0.335,0.451,-0.0251

# — PubChem BioAssay
